Bioassay records: PubChem BioAssay, several laboratories
A selection: hits, their analogues and other compounds. The true share with any hit is near 1.5%.
MLLE-PAM2 inh – inhibitors of PABP1 MLLE–PAM2 peptide binding, primary screen, biochemical, fluorescence polarization, FITC-PAM2, GST-MLLE | inhibition, % at 20 µM | 360,000 tested, 0.36% active; in the data active = inhibition above about 35%, passing the limit was not always enough
PABP FP inh – PABP poly(A) RNA binding inhibitors, primary screen, biochemical, fluorescence polarization, uHTS; Polyadenylate-binding protein 1 (Homo sapiens), P11940; calls only at 35 µM; 290,000 tested, 1% active; AID 2014, 2009;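 also: calls also rest on retests at 20 µM and on dose response follow-up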
eIF4E 4G PPI – eIF4E–eIF4G protein interaction inhibitors, primary screen, biochemical, uHTS, TR-FRET, eIF4GI fragment; Eukaryotic translation initiation factor 4E (Mus musculus) + Eukaryotic translation …; TR-FRET eIF4E-eIF4GI(517-606) binding, 2 h; inhibition, % at 21.7 µM; 220,000 tested, 0.37% active; AID 782, 2007;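 active = inhibition above about 30%, limit read from the data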
eIF4H inh – human eIF4H binding inhibitors, primary screen, translation initiation inhibitor project, biochemical, uHTS, fluorescence polarization; inhibition, % at 35 µM; Eukaryotic translation initiation factor 4H (Homo sapiens), Q15056; eIF4H fluorescence polarization binding assay; 290,000 tested, 0.94% active;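 also: calls also rest on retests at 20 µM and on dose response follow-up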
Hits are given with their value; n = inactive; u = inconclusive; x = not tested or not shown; + = active, no number; [ ] = remark or other dose. Unless noted, no rule for the calls is given here.

SMILES	MLLE-PAM2 inh	PABP FP inh	eIF4E 4G PPI	eIF4H inh
Cc1nc2ccc(C(=O)N(C)Cc3ccccc3)cn2c1N(C)C(=O)CCc1ccccc1	n	x	x	x
CC(NS(=O)(=O)c1ccc2c(c1)OCCCO2)C(=O)O (configuration not stated)	n	n	n	n
CCc1cc(=O)oc2cc(OC(=O)CN3C(=O)NC4(CCCC4)C3=O)ccc12	n	n	x	n
CCCn1cnc2sc(CC)cc2c1=O	n	n	n	58
CC(Nc1ccc(F)cc1)=[N+](C)CCNS(=O)(=O)c1ccc(Cl)cc1	n	+	x	n
CCC(C(=O)OCC(=O)Nc1cc(OC)ccc1OC)c1ccccc1 (configuration not stated)	n	+	n	n
CCN(CC)C(=O)C1=C(C)N(Cc2ccc(C(C)(C)C)cc2)C(=O)C(CC(=O)NCc2cccs2)C1 (configuration not stated)	n	x	x	x
O=C1/C(=C\c2ccco2)SC(=S)N1c1ccc(O)cc1	n	n	n	81.1
CN(CCO)c1nc(N)c2c(N)nc3c(c2c1C#N)CC(=O)N3C1CCCC1	x	+	n	u
CN1CCN(c2ccccc2NC(=S)NC(=O)c2cc3ccccc3o2)CC1	n	n	x	n
O=C(CCCN1C(=O)/C(=C\c2ccco2)SC1=S)Nc1ccc(O)cc1C(=O)O	n	x	x	x
C[C@H](CO)N1C[C@H](C)[C@H](CN(C)C(=O)Nc2ccc(C(F)(F)F)cc2)Oc2ncc(-c3cccnc3)cc2C1=O	n	x	x	x
Cc1c(C(=O)OCc2ccccc2)[nH]c2c1C(=O)CC(c1ccco1)C2 (configuration not stated)	n	+	n	n
COc1cc(/C=C2\CCCc3c2nc2ccccc2c3C(=O)O)cc(OC)c1O	n	n	n	n
COc1cc(/C=C2\CCCc3c2nc2ccccc2c3C(=O)O)cc([N+](=O)[O-])c1O	n	+	x	80
Cc1nn(Cc2ccccc2Cl)c(C)c1NC(=O)CSc1n[nH]c(C)c1[N+](=O)[O-]	x	n	n	n
S=c1nc(-c2ccccc2)oc2c1CCCC2	n	n	n	n
COc1cc(Nc2ccn3nc(-c4ccccc4Cl)cc3n2)cc(OC)c1OC	n	x	x	x
Cc1c(NC(=O)CNCc2ccc3c(c2)OCO3)c(=O)n(-c2ccccc2)n1C	n	n	n	n
COc1ccc2cc(CN(CCc3ccccc3)Cc3nnnn3Cc3ccco3)c(=O)[nH]c2c1	n	+	n	55
COc1ccc(CCNc2nc3ccccc3n3nnnc23)cc1OC	n	+	n	u
COCCOC(=O)c1[nH]c2c(c1C)C(=O)CC(c1ccc(F)cc1)C2 (configuration not stated)	n	n	n	n
COc1ccc(N=C2SC(CC(=O)Nc3ccccc3)C(=O)N2CC2CCCO2)cc1 (configuration not stated)	n	n	n	n
c1coc(-c2ccnc3nc(-n4cccc4)nn23)c1	n	+	n	94
CCCOc1ccc(Cl)cc1/C=C1/C(=O)ON=C1C	n	n	x	n
SMILES	MLLE-PAM2 inh	PABP FP inh	eIF4E 4G PPI	eIF4H inh
O=C(O)c1cc(O)c2c(c1)C(=O)c1cc(O)cc(O)c1C2=O	n	+	n	90
O=C(O)C(O)c1ccco1 (configuration not stated)	n	+	n	104
COc1cc(/C=C/C(=O)Nc2cc(S(=O)(=O)N3CCOCC3)ccc2N2CCCC2)cc(OC)c1OC	40	n	n	n
O=c1cc(CSc2nnnn2-c2ccccc2)[nH]c2[nH]n(-c3ccccc3)c(=O)c12	n	+	n	79
O=C(NC1CCCCC1)c1nc(C2CCNCC2)oc1-c1ccccc1	n	x	x	x
CCNc1cc2oc(=O)c(CN3CCOCC3)c(C)c2cc1C	47.6	u	n	u
CCOc1ccc(NC(=O)C2CCC(C)(C(=O)O)C2(C)C)cc1 (configuration not stated)	n	u	n	130
COc1ccc(C(=O)Cn2nnc(-c3ccccc3NC(=O)C3CCCCC3)n2)cc1	n	+	n	n
O=C(O)C1CC(c2cccc(Br)c2)=NO1 (configuration not stated)	n	n	n	n
CCOc1ccc(NC(=S)NC(=O)c2cnn(CC)c2)c([N+](=O)[O-])c1	n	n	x	n
OC[C@@H]1CN(Cc2ccco2)C[C@H](n2cnc3c(NC4CCCC4)ncnc32)O1	n	x	x	x
O=C(O)c1ccc(N2C(=O)/C(=C/C=C/c3ccccc3)SC2=S)cc1	n	n	n	n
COc1ccccc1C(=O)N=Nc1c(O)[nH]c2ccc([N+](=O)[O-])cc12	n	n	n	n
COc1ccccc1-c1cnc(C(O)c2ccc(C)cc2)[nH]1 (configuration not stated)	n	x	x	x
COCCOC(=O)c1[nH]c2c(c1C)C(=O)CC(c1ccco1)C2 (configuration not stated)	n	n	n	84
N#CCCN(C(=S)NC(=O)c1ccco1)c1ccccc1F	47.4	n	n	n
COc1ccc(/C=N/Nc2cc(N3CCCC3)nc(N3CCCC3)n2)cc1	54.1	n	n	n
CC1=CC(=C2C(=O)c3ccccc3C2=O)C=C(C)N1C	n	n	n	n
CO/N=C(\C(=O)N[C@@H]1C(=O)N2C(C(=O)O)=C(COC(N)=O)CS[C@H]12)c1ccco1	n	+	n	5.6
CC(C(=O)Nc1ccc(C(=O)O)c(O)c1)N1C(=O)/C(=C\c2ccco2)SC1=S (configuration not stated)	n	+	x	100.1
CC(=O)C1=C(O)C(=O)N(C)C1c1ccccc1[N+](=O)[O-] (configuration not stated)	39.0	n	n	n
CCCC(=O)NC(NC(=S)Nc1ccc(S(N)(=O)=O)cc1)C(Cl)(Cl)Cl (configuration not stated)	n	n	n	n
N#Cc1c(SCC(=O)Nc2nccs2)sc2c(O)cc(=O)[nH]c12	n	+	x	68.4
Cc1ccccc1N=Nc1c(C)[nH]n(-c2ccccc2)c1=O	x	n	59	n
N#Cc1c(N2CCN(c3ccc(F)cc3)CC2)nc(N)c2c(N)nc3c(c12)CC(=O)N3C1CC1	n	+	n	u
SMILES	MLLE-PAM2 inh	PABP FP inh	eIF4E 4G PPI	eIF4H inh
O=[N+]([O-])c1ccc(Cl)c(C2Nc3cccc4cccc(c34)N2)c1	n	+	n	97
Cc1cc2oc(=O)cc(CN3CCOCC3)c2cc1C	n	n	n	n
COCCn1c(C)cc(C(=O)CSc2nnc(-c3cccnc3)n2-c2ccccc2F)c1C	n	+	n	n
COc1ccccc1/C=C/C(=O)c1c2c(c(C)[nH]c1=O)CCCC2	n	n	66.5	n
COc1ccc(NC(=O)c2cc(C)nc3ccccc23)cc1S(=O)(=O)N1CCOCC1	n	x	x	x
O=C(Nc1sc2c(c1C(=O)O)CCC2)C(=O)N1CCOCC1	n	+	x	86
CC1(c2ccc([N+](=O)[O-])cc2)Nc2ccccc2S1 (configuration not stated)	42	n	x	n
COc1ccccc1CNC(=O)C1(C)CCCCN1C (configuration not stated)	n	x	x	x
O=C(N/N=C/c1sc(=O)n(-c2ccccc2)c1Cl)c1ccccc1	n	+	n	65
O=C(NNC(=O)c1cc(S(=O)(=O)N2CCOCC2)ccc1Cl)c1ccc(F)cc1	n	x	x	x
